# Luciferase inh = Firefly luciferase inhibition profiling of diverse chemical library using quantitative high-throughput screening; purified P. pyralis luciferase, luminescence, biochemical; Potency, µM (doses to about 115 µM), most hits filed as inhibitors; 2.5% of 76,000 active; AID 1347043, 2019; also: nearly all actives have a fitted effect of over 65% in size
#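 Luminescence read by CCD imaging after purified firefly luciferase (10nM final) was added to substrate buffer holding 10uM D-luciferin and 10uM ATP, pH 7.5, pre-dosed with compound.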
# NIH3T3 tox = Cytotoxic Profiling in NIH 3T3 Cell Line of Diverse Libraries Using Quantitative High-Throughput Screening; NIH 3T3 viability, CellTiter-Glo ATP luminescence, 48-72 h; Potency, µM (doses to about 96.7 µM), inactives show top-dose activity change, negative = cytotoxicity, usual class: inhibitors; 4.3% of 94,000 active; also: nearly all actives have a fitted effect of over 55% in size
#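 First NIH 3T3 cells are plated at 400 cells/well; next compound is pinned in; then plates incubate 48 or 72 hr at 37 °C; finally CellTiter-Glo is added and luminescence read after 10 min.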
# SNCA expr inhib = Primary qHTS assay for inhibitors of alpha-synuclein gene (SNCA) expression; HEK-293 SNCA-luciferase knock-in, luminescence, 24 h; AID 1671194, 2021; 0.17% of 140,000 active; Potency, µM (series often up to 57.2 µM), for the others: at the top dose activity change, negative = inhibition, most hits filed as inhibitors;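 also: plate controls were DMSO cells for no effect and cell-free wells for full effect; nearly all actives have a fitted effect of over 45% in size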
# SNCA viab count = GF-AFC viability counterscreen for inhibitors of alpha-synuclein gene (SNCA) expression | 0.12% of 150,000 active | AID 1671193, 2021 | Potency, µM (series often up to 57.1 µM), inactives show at the highest dose activity change, negative = cytotoxicity, most hits filed as cytotoxic | HEK-293-SNCA-luc viability, GF-AFC fluorescence, 24 h;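 also: 0% = DMSO-treated cells and -100% = medium-only wells without cells; nearly all actives have a fitted effect of over 30% in size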
#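 Cytotoxicity counterscreen: after 24 h compound treatment of genome-edited SNCA-luciferase HEK-293 cells, live-cell protease substrate GF-AFC read by fluorescence after 30 min; activity scaled between DMSO (0%) and medium-only (-100%), curves Hill-fitted.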
# hNpr1 antagonist = Natriuretic polypeptide receptor (hNpr1) antagonism - Primary qHTS; Atrial natriuretic peptide receptor 1 (Homo sapiens), P16066; 1.6% of 76,000 active; Potency, µM (titrated, usually from 46.3 µM), inactives show at the top dose activity change, negative = inhibition, actives largely listed as inhibitors; HEK293 hNpr1 GloSensor cGMP, ANP-stimulated luminescence; calls by dose curve; also: nearly all actives have a fitted effect of over 60% in size
#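 HEK293 cells stably expressing human Npr1 and cGMP GloSensor pGS-40F, loaded 2 h with 2% GloSensor reagent, given compound 30 min at room temperature. Luminescence read before and 20 min after 0.1 nM hNppA.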
# HEK cytotox = Cytotoxic Profiling in HEK 293 Cell Line of Diverse Libraries Using Quantitative High-Throughput Screening; Potency, µM (highest dose often 115 µM), for inactives: at the highest dose activity change, negative = cytotoxicity, most hits filed as inhibitors; 6.6% of 94,000 active; AID 1345083, 2018; HEK 293 viability, ATP luminescence (CellTiter-Glo), 48-72 h; also: nearly all actives have a fitted effect of over 60% in size
#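 HEK 293 cells at 250 cells/well were exposed to compounds by pintool transfer for 48 or 72 hr at 37 degree Celsius, 5% CO2. Viability was read as ATP-coupled luminescence with CellTiter-Glo after 10 min at room temperature.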
# Numbers without * were called inactive; i = inactive; u = inconclusive; x = no result shown; [ ] = remark or other dose. Shown are actives, neighbours in structure and some others; about 7.4% of the full set was active somewhere. Unless noted, calls follow the shape of the dose curve; as a rule, active = well fitted curve in the direction sought with a large enough effect; inconclusive = small, poorly fitted or top-dose-only effect, or another doubt; inactive = no such curve, though single readings can be large; an effect the other way counts as inactive or inconclusive. Unless noted, % is scaled to controls: 0 for no effect and ±100 for the full control effect; potency is read from the fitted curve at half-maximal effect.
SMILES,Luciferase inh,NIH3T3 tox,SNCA expr inhib,SNCA viab count,hNpr1 antagonist,HEK cytotox
O=C(c1cccnc1)N1CCC2(CC1)CC(c1cccc(C(F)(F)F)c1)=NO2,x,-25%,x,x,x,u
C[S+](=O)([O-])c1ccc(-c2cnc3[nH]cc(CC(=O)N4CCOCC4)c3c2)cc1,i,45µM*,9%[87.6 µM],-7%[87.6 µM],0%[70.6 µM],-3%[172 µM]
O=C(Nc1ccc2c(c1)OCCO2)N1CCC(Cc2nc(-c3ccncc3)n[nH]2)CC1,79µM*,-31%,u,-2%,-22%,-7%
CC(C)CCNC(=O)CCC1CCN(C(=O)c2ccccc2F)CC1,28µM*,-28%,122%,-8%,-3%,-22%
CC1=NOC2(CCCN(C(=O)c3ccccc3)C2)C1 (stereo not given),x,-4%[174 µM],7%[87.6 µM],-3%[87.6 µM],x,i
O=C1Nc2ccccc2CC12CCN2Cc1ccc(F)cc1 (stereo not given),i,-25%[138 µM],-5%[87.6 µM],-1%[87.6 µM],0%[70.6 µM],u
CN(C)c1cccc(C(=O)NC2CCN(c3cc(-c4cccs4)[nH]n3)C2)c1 (stereo not given),32µM*,u,136%,-3%,-21%,u
O=C(NCCn1ccn2nc(-c3ccc(F)cc3)cc2c1=O)c1ccsc1,i,-11%,101%,-1%,-6%,u
CC(=O)Nc1cccc2ccc(OCc3nnc(C(=O)N4CCC[C@@H]4c4ccc(Br)cc4)n3Cc3ccccc3)cc12,i,u,-22%,u,-24%,u
CCc1nc2c(c(-c3ccc(Cl)cc3)n1)CN(Cc1cccc3ccccc13)CC2,i,32µM*,u,-12%,0%,79µM*
Cc1ccsc1CN1CCC(CO)(CN2CCCC2)CC1,i,-20%,13%,2%,5%,u
Cc1nn(C)c(C)c1CCC(=O)N[C@@H]1CN(c2ncccn2)C[C@H]1CO,i,2%,0%,-2%,0%,i
COc1ccc(-c2cc(-c3ccc(OC)c(OC)c3)cn3cncc23)cc1,i,40µM*,10%[87.6 µM],-17%[87.6 µM],-12%[70.6 µM],71µM*
COC(=O)c1ccc(NC(=O)N2CCC3(CC2)N(CC2CC2)C(=O)CS3=O)cc1 (stereo not given),i,-1%,9%,8%,2%,4%
COc1ccc(CC(=O)NC2CCc3nnc(C)n3CC2)cc1 (stereo not given),i,i,-11%,-4%,-2%,i
COc1ccc(CN2CCNc3cc(-c4ccccc4)ncc3C2)cc1O,i,u,58%[87.6 µM],-29%[87.6 µM],-16%[70.6 µM],89µM*
COc1cccc([S+](=O)([O-])N2CC(Oc3ccc(F)c(C)c3)C2)c1,i,-16%,7%,8%,9%,-18%
CN(C)C(=O)N1CCC2(CC1)CC(c1cccc(C(F)(F)F)c1)=NO2,x,u,x,x,x,45µM*
CCOc1ccc(S(=O)(=O)N2CCN(Cc3nc4ccc(C)cc4o3)CC2)cc1,x,x,-5%,-10%,x,x
Cc1c(-c2ccc(F)cc2)[nH]c2ccc(CNC(=O)c3n[nH]c4c3CCCC4)cc12,16µM*,32µM*,-26%,u,16µM*,u
Cc1ccc(-n2c(C3CCN(C(=O)Cc4cccc(C)c4)CC3)n[nH]c2=O)cc1,i,u,11%,-5%,0%,9%
CC(C)C(=O)Nc1ccc(C2(C(=O)NCc3cccs3)CCCCC2)cc1,i,32µM*,8%,3%,6%,u
CCOCCN1C(=O)COC[C@@H]1[C@H](O)c1ccc(NC(=O)COC)cc1,i,-5%[138 µM],-1%[87.6 µM],1%[87.6 µM],1%[70.6 µM],-7%[172 µM]
Fc1ccccc1CC1CCN(CC2[C@H]3CNC[C@@H]23)CC1 (stereo not given in full),i,35µM*,9%,4%,4%,u
Fc1ccc(-c2cnc3n[nH]c(-c4ccccc4)c3n2)cc1,i,28µM*,u,-7%[87.6 µM],-2%[70.6 µM],u
SMILES,Luciferase inh,NIH3T3 tox,SNCA expr inhib,SNCA viab count,hNpr1 antagonist,HEK cytotox
CC(=O)Nc1ccc(CN2CCCC3(C2)NC(=O)c2ccccc2O3)cc1 (stereo not given),i,-11%,28%,3%,-9%,i
Cc1[nH]cnc1CN1CCCC(c2nnc(CN3CCC(O)CC3)n2C)C1 (stereo not given),i,u,-6%,u,1%,4%
C#CCOc1ccc(C(=O)N[C@@H]2CN(Cc3ccc(C(=O)O)cc3)CCC[C@H]2O)cc1,i,u,4%[87.6 µM],-3%[87.6 µM],-3%[70.6 µM],-18%[172 µM]
c1cnc2nc([C@H]3CCN(C4CCCCC4)C3)[nH]c2c1,28µM*,2%[230 µM],138%[87.6 µM],-5%[87.6 µM],4%[70.6 µM],-14%[230 µM]
Cc1cccc(CC(=O)N2CCC(n3cc(-c4nc(C)no4)nn3)CC2)c1,i,-6%,21%,-6%,2%,-2%
O=C(Nc1ccc(F)cc1)N1CC[C@H]2COC(=O)N2c2cc(F)ccc2C1,56µM*,u,60%[87.6 µM],-8%[87.6 µM],4%[70.6 µM],-8%[172 µM]
CCN1c2cc(C(=O)Nc3cc(OC)cc(OC)c3)ccc2C(=O)N2CCCCC21 (stereo not given),i,-22%,-10%,12%[12.5 µM],-7%,u
COc1ccccc1-c1cc2c(ccn2Cc2ccncc2)c(N2CCOCC2)n1,i,u,-5%[87.6 µM],-10%[87.6 µM],-16%[70.6 µM],u
COCCn1ccc2c(C3=CCOCC3)nc(-c3cccc(NC(C)=O)c3)cc21,i,u,3%[87.6 µM],0%[87.6 µM],-5%[70.6 µM],u
COc1cccc(-c2ccc(CN3CCCC(NC(=O)c4cccc(Cl)c4)C3)cc2)c1 (stereo not given),x,32µM*,u,-29%,x,u
O=C(C1CCCN1c1nccc(Nc2ccccc2F)n1)N1CCN(Cc2ccccc2)CC1 (stereo not given),x,u,5%,5%[12.5 µM],x,32µM*
Cc1cccc(S(=O)(=O)Nc2cccc(-c3ccc(N4CCCCC4)nn3)c2)c1,x,x,92%,-23%,x,x
CC(=O)N1CCC2(CC1)OC(=O)N(Cc1ccccc1F)C2(C)c1ccccc1 (stereo not given),i,35µM*,8%[87.6 µM],9%[87.6 µM],-2%[70.6 µM],-3%[172 µM]
